# Only some compounds are listed: those with a hit (about 19% of all), similar ones and a draw of the others.
# DT40 TDP1 CPT: growth inhibition of DT40 Tdp1-/-;hTDP1 cells with camptothecin (screen for TDP1 inhibitors); chicken DT40 Tdp1-/-;hTDP1 cells + 20 nM CPT, ATP luminescence, 48 h; Potency, µM (titrated, usually from 46.2 µM), inactives show top-dose activity change, negative = growth inhibition, hits mostly inhibitors; 420,000 tested, 12% active; AID 686979; also: potency is read from the fitted curve at half-maximal effect; % is scaled to controls: 0 for no effect and ±100 for the full control effect; nearly all actives have a fitted effect of over 55% in size
#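 Chicken DT40 Tdp1-/- cells stably complemented with human TDP1 were seeded at 400 cells/well in medium containing 20 nM camptothecin, exposed to pin-transferred compounds, and grown at 37 °C for at least 48 hr. Viability was read as ATP luminescence.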
# IL1B secr inh: blocks inflammasome-driven IL-1 beta release. THP-1 LPS/ATP IL-1B secretion, AlphaLISA, 16 h; active compounds read low. activity change, % at 57.5 µM. 360,000 tested, 4.7% active. AID 743279; in the data active = activity change below about -50%; inconclusive = mostly about -30% to -49%; also: % is scaled to controls: 0 for no effect and ±100 for the full control effect
#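 Secreted IL-1B measured by AlphaLISA bead assay after 16 h compound exposure of THP-1 cells; compounds (final up to 57.5 uM) added 1 h before LPS (250 ng/mL) and ATP (1.25 mM) stimulation; lower signal means less secretion.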
# TDP1 block: blocks human tyrosyl-DNA phosphodiesterase 1; Q9NUW8; recombinant TDP1, AlphaScreen DNA substrate cleavage; Potency, µM (top dose mostly 130 µM), without a hit: at the highest dose activity change, negative = inhibition, hits mostly inhibitors; 350,000 tested, 0.28% active; AID 485290; also: potency is read from the fitted curve at half-maximal effect; % is scaled to controls: 0 for no effect and ±100 for the full control effect; nearly all actives have a fitted effect of over 40% in size
# Target sequence (Q9NUW8 whole entry, looked up): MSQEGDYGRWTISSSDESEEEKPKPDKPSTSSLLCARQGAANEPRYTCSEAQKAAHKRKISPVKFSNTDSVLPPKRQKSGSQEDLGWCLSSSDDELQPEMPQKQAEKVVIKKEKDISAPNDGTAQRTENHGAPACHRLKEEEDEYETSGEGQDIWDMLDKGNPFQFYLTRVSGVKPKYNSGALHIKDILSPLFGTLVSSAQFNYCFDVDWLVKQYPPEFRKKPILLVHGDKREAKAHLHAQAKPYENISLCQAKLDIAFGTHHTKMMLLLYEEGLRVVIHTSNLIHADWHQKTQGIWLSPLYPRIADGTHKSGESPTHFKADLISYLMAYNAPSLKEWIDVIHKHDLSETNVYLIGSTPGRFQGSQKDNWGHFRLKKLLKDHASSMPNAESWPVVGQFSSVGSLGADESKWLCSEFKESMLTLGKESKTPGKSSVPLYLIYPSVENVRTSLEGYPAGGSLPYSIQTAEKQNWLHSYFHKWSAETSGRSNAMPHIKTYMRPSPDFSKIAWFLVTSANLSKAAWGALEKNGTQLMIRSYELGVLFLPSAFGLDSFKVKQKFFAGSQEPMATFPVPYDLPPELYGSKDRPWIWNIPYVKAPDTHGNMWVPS
#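 Recombinant human Tdp1 (E. coli-expressed, 1 nM final) preincubated with compounds 15 min at room temperature, then 5'-biotin/3'-phosphotyrosine-FITC DNA substrate (15 nM final) added for 5 min. AlphaScreen beads (10 ug/ml final) added 10 min; cleavage lowers signal.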
# HepG2 viability: HepG2 cytotoxicity, counter-screen for TGF-b inhibitors. HepG2 CAGA-GFP viability, ATP luminescence, 18 h. Potency, µM (series often up to 46.1 µM), for inactives: at the top dose activity change, negative = cytotoxicity, hits mostly cytotoxic. 410,000 tested, 0.76% active; also: potency is read from the fitted curve at half-maximal effect
#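 HepG2 CAGA-GFP cells (1000/well, DMEM with 1% FBS) received compound, then TGF-beta at 500 pg/mL final, and were incubated 18 hours at 37 degrees C. Viability was read by CellTiter-Glo luminescence. Media-only wells were set as complete cell-killing and DMSO as no toxicity.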
# TDP1 cell noCPT: qHTS for Inhibitors of human tyrosyl-DNA phosphodiesterase 1 (TDP1): qHTS in cells in absence of CPT. Potency, µM (doses to about 46.2 µM), without a hit: at the top dose activity change, negative = growth inhibition, usual class: inhibitors. 420,000 tested, 15% active. DT40 Tdp1-/- hTDP1 cells, no CPT, ATP luminescence, 48 h; also: potency is read from the fitted curve at half-maximal effect; % is scaled to controls: 0 for no effect and ±100 for the full control effect; nearly all actives have a fitted effect of over 55% in size
#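 No-CPT arm: Tdp1-/-;hTDP1 DT40 cells (400/well) plus compounds, incubated ≥48 hr at 37 °C. Readout CellTiter-Glo luminescence.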
# TGFb inhibitor: blocks TGF-b signaling. AID 588855. Potency, µM (top dose mostly 46.1 µM), for the others: top-dose activity, negative = inhibition, most hits filed as inhibitors. 410,000 tested, 1.2% active. HepG2 CAGA-GFP TGF-b/SMAD3 reporter, GFP fluorescence, 18 h; TGF-beta stimulated, 500 pg/mL final; also: potency is read from the fitted curve at half-maximal effect; % is scaled to controls: 0 for no effect and ±100 for the full control effect; nearly all actives have a fitted effect of over 65% in size
#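 First, reporter cells (HEPG2 CAGA-GFP) rested 2 h at 37 degrees C. Next, compounds were pinned in and TGF-beta added to 500 pg/mL final. After 18 h, GFP was imaged per cell and summed per well.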
# Starred values were filed as active, the others as inactive; u = inconclusive; x = no result given; [ ] = dose if it differs, or a comment. Unless noted, calls follow the shape of the dose curve; as a rule, active = well fitted curve in the direction sought with a large enough effect; inconclusive = small, poorly fitted or top-dose-only effect, or another doubt; inactive = no such curve, though single readings can be large; an effect the other way counts as inactive or inconclusive.
SMILES,DT40 TDP1 CPT,IL1B secr inh,TDP1 block,HepG2 viability,TDP1 cell noCPT,TGFb inhibitor
CCCCCCCCNCCS(=O)(=O)NCc1ccccc1,u,-52*,x,16µM*,16µM*,u
COc1ccc(S(=O)(=O)c2cnc3cc(OC)c(OC)cc3c2N2CCCC(C)C2)cc1 (stereo not drawn),u,x,8%,-22%,u,u
Cc1nc2ccc(NC(=O)c3ccco3)cc2s1,3%,-9,5%,-22%,-3%,-6%
Cc1cc2cc(CCNC(=O)C(C)C)c(=O)[nH]c2cc1C,-4%,5,x,2%,-22%,4%
Cc1cccc(NC(=O)Cn2nc(-c3ccccc3)c3cnc4ccccc4c32)c1,16µM*,x,2%,-48%,-45%,-4%
Cc1ccc(NC(=O)CN(C)C(=O)Cc2ccc(Cl)cc2Cl)cc1,2%,-27,-3%,-15%,-24%,-8%
COc1cccc(/C(=N/O)C2CC2c2ccc(Cl)cc2)c1 (stereo not drawn),5%,-88*,3%,3%,-17%,0%
Cn1cnnc1Sc1c([N+](=O)[O-])ncn1C,x,x,8%,x,x,x
CCOC(=O)c1c(N)sc(C(=O)Nc2ccccc2)c1C,u,-21,5%,-54%,18µM*,-1%
CCOC(=O)C(Cc1ccc(O)cc1)Nc1nc2ccccc2o1 (stereo not drawn),-1%,-54*,x,-2%,-21%,-5%
C=CCN(CC=C)CC(O)Cn1c2ccccc2c2ccccc21 (stereo not drawn),u,-74*,2%,-38%,23µM*,u
CCc1cnc2c(c1SCC(=O)NCc1ccc(F)cc1)c(=O)n(C)c(=O)n2C,u,x,0%,3%,u,0%
CCN(CC)C(=O)CSc1nc(O)c(Cc2ccccc2)c(=O)n1-c1ccccc1,-28%,5,4%,-4%,u,-15%
CCc1ccccc1NC(=O)c1ccc2c(SCC(=O)O)c3c(nc2c1)CCC3,22%,x,6%,-5%,-17%,-44%
CCOC(=O)COc1ccc(S(=O)(=O)N2CCN(C(=O)OCC)CC2)cc1,0%,27,8%,7%,-4%,u
CCOC(=O)Nc1ccc2c(c1)N(C(=O)CCN(CC)CC)c1ccccc1S2=O (stereo not drawn),2.6µM*,-100*,x,-95%,3.7µM*,14µM*
CCOc1cc(C2c3c(oc4ccc(F)cc4c3=O)C(=O)N2Cc2ccc(C)cc2)ccc1O (stereo not drawn),1.3µM*,x,0%,-17%,u,14%
C[C@H](NC(=O)c1[nH]cnc1C(=O)Nc1ccc(CNC(=O)OC(C)(C)C)cc1)C(=O)OCc1ccccc1,u,1,8%,-28%,18µM*,u
C[C@@H](NC(=O)c1coc(=O)c(Br)c1)c1ccccc1,0.46µM*,-6,-2%,13µM*,0.73µM*,u
CC1(C)SC(=S)N(/N=C/c2ccccc2)C1N(O)C(=O)Nc1ccc([N+](=O)[O-])cc1 (stereo not drawn),16µM*,u,-6%,11µM*,18µM*,u
COc1ccc(NC(=O)N2CCCC3(CCN(C(=O)c4cc(C(F)(F)F)cc(C(F)(F)F)c4)CC3)C2)cc1,-3%,x,x,x,-11%,x
COc1ccc(C(N)c2csc(Nc3ccc(C(F)(F)F)cn3)n2)cc1 (stereo not drawn),u,-8,x,-102%,18µM*,u
CCCC1([C@H](O)C/C=C/[C@H]2[C@H](O)CC(=O)[C@@H]2CCCCCCC(=O)OC)CCC1,15µM*,x,1%,x,11µM*,x
CCOC(=O)c1c(NC(=O)c2ccc(S(=O)(=O)N(CC(C)C)CC(C)C)cc2)sc2c1CCN(CC)C2,8.2µM*,x,3%,-27%,16µM*,59%
CN1CCN(C(=O)c2cc3c(c(-c4cccc(C#CC(C)(C)O)c4)n2)[C@H](CCO)N(S(=O)C(C)(C)C)C3)CC1 (stereo partly drawn),2%,-11,x,1%,6%,-2%
SMILES,DT40 TDP1 CPT,IL1B secr inh,TDP1 block,HepG2 viability,TDP1 cell noCPT,TGFb inhibitor
COc1ccccc1CN(Cc1cc2c(C)ccc(C)c2[nH]c1=O)Cc1nnnn1Cc1ccco1,23µM*,-70*,3%,10%,18µM*,8%
CCCS(=O)(=O)N1CC(=O)N(c2ccccc2C)C(C)(C(=O)NC2CCCCC2)C1 (stereo not drawn),-13%,x,2%,8%,-1%,0%
Cc1ccc(C2CC(=O)n3nc(-c4cccc(C)c4)nc3S2)cc1 (stereo not drawn),-1%,x,3%,0%,-12%,28%
NNc1nc2c(F)cc(F)cc2s1,u,-25,8%,-30%,23µM*,-10%
COc1ccc(Nc2nc(N)nc(CSC(=S)N3CCN(C)CC3)n2)cc1,-14%,-11,4%,-24%,u,1%
CN(C)S(=O)(=O)c1cccc(N=C2SCCN2Cc2ccccc2)c1,u,-9,x,2%,21µM*,10%
O=C(NC1CCCC1)c1cnn2c(C(F)(F)F)cc(-c3ccc4c(c3)OCO4)nc12,7.3µM*,15,-2%,-10%,16µM*,-15%
CCCCCCn1c(N2CCN(c3cccc(Cl)c3)CC2)nc2c1c(=O)[nH]c(=O)n2C,u,u,4%,-5%,23µM*,-13%
Cc1cc(C)nc(N/C(=N\S(=O)(=O)Cc2ccccc2)Nc2ccc(F)c(Cl)c2)n1,18µM*,4,-8%,-4%,26µM*,9%
COc1ccc(N2CCN(C(=O)COC(=O)CCOc3ccc(C)cc3)CC2)cc1,u,5,1%,-5%,u,5%
NC(=O)c1ccc2c(=O)c(O)c(-c3cc(Cl)c(N)c(Cl)c3)[nH]c2c1,-19%,-6,x,2%,-5%,-4%
COc1ccc(-n2cc(C(=O)NCCc3ccc(C)cc3)c3ccccc3c2=O)cc1,u,x,4%,-16%,21µM*,u
CCN(CCCCO)c1nc(C)nc2c1c(C)c(C)n2-c1c(C)cc(C)cc1C,x,x,22%,x,x,x
NC(=O)c1nsc(C(=O)N(c2ccccc2)C(C(=O)NCc2ccc(F)cc2)c2ccc(O)cc2)c1N (stereo not drawn),21µM*,-19,0%,-17%,18µM*,5%
Cc1ccc(N(C)S(=O)(=O)c2cccc(C(=O)NCC(c3ccco3)N3CCCC3)c2)cc1 (stereo not drawn),u,u,2%,-25%,u,-15%

# Compound activity as filed in PubChem.
